Compound activity: PubChem, National Center for Advancing Translational Sciences (NCATS)
GLP1R cytotox: qHTS of GLP-1 Receptor Inverse Agonists: Cytotox Screen. HEK293 cAMP-luciferase reporter cells, luminescence, 24 h. AID 624418, 2012. Potency, µM (top dose mostly 38.3 µM), for the others: at the highest dose activity change, negative = inhibition, hits mostly inhibitors. 410,000 compounds, 0.13% hits;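 note: loss of luciferase light is scored as toxicity; % is set by controls: 0 for no effect and ±100 for the full control effect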
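Luminescence readout: signal drop marks cytotoxicity. Plated cells grew 12 h at 37 °C, 5% CO2, received 23 nL compound for 24 h, then got luciferase reagent, read after 12 min at RT.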
RORg inh: qHTS for inhibitors of ROR gamma transcriptional activity | Nuclear receptor ROR-gamma (Mus musculus), P51450 | Drosophila S2 Gal4-RORgamma UAS-luciferase reporter, 20 h | Potency, µM (series often up to 53.6 µM), without a hit: at the highest dose activity change, negative = inhibition, usual class: inhibitors | 310,000 compounds, 5.4% hits | AID 2551, 2010; note: % is set by controls: 0 for no effect and ±100 for the full control effect; nearly all actives have a fitted effect of over 60% in size
Target sequence (P51450 whole entry, looked up, the tested form may be a part): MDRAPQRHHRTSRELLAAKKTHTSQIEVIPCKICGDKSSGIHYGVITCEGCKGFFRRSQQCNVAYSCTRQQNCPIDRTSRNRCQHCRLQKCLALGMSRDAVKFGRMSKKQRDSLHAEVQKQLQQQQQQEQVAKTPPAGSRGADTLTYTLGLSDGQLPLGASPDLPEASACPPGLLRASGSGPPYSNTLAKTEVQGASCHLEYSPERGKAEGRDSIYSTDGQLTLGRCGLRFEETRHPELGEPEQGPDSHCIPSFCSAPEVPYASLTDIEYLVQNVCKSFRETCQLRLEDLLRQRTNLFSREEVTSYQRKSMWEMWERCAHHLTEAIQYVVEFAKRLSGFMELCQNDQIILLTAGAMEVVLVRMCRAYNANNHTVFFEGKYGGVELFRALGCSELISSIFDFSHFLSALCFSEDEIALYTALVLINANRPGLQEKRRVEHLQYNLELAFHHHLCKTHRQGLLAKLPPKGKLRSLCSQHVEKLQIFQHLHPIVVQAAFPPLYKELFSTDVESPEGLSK
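A Gal4/UAS one-hybrid system in insect cells: metallothionein-promoter Gal4–ROR gamma fusion plus Photinus luciferase reporter. Copper sulfate 700 uM final, 20 hr ambient incubation, luminescent detection after 10 min with reagent.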
GLP-1R inv ag: qHTS of GLP-1 Receptor Inverse Agonists (Inhibition Mode). Potency, µM (top dose mostly 38.3 µM), for the others: at the top dose activity change, negative = inhibition, hits mostly inhibitors. 410,000 compounds, 1.6% hits. HEK293 GLP-1R CRE-luciferase, luminescence, 24 h; GLP-1R form is constitutively active; note: % is set by controls: 0 for no effect and ±100 for the full control effect; nearly all actives have a fitted effect of over 55% in size
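Luminescence readout: a drop in cAMP-driven luciferase signal flags inverse agonism at a constitutively active GLP-1R stably expressed in HEK293. Compound exposure lasted 24 hr at 37 deg C, 5% CO2.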
VP16 counter: VP16 counterscreen qHTS for inhibitors of ROR gamma transcriptional activity. Drosophila S2 Gal4-VP16 UAS-luciferase, luminescence, 20 h. Potency, µM (series often up to 53.6 µM), inactives show at the top dose activity, negative = inhibition, actives largely listed as inhibitors. 310,000 compounds, 3.5% hits. AID 2546, 2010;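 note: Gal4-VP16 expression switched on by copper sulfate through the metallothionein promoter; % is set by controls: 0 for no effect and ±100 for the full control effect; nearly all actives have a fitted effect of over 50% in size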
GLP1R ag: qHTS of GLP-1 Receptor Agonists | Glucagon-like peptide 1 receptor (Homo sapiens), P43220 | HEK293 GLP-1R CRE-luciferase, luminescence, 4-6 h; cells express a hypersensitive GLP-1R form | Potency, µM (doses to about 45.6 µM), inactives show top-dose activation, actives largely listed as activators | 380,000 compounds, 0.007% hits | AID 624172, 2012; note: % of control where 0% means no effect
* = called active by the depositor; [ ] = remark or other dose. This is a sample that favours compounds with a hit; in the whole collection about 5.9% have one here. Calls come from the whole dose curve; as a rule, active = well fitted curve in the direction sought with a large enough effect; inconclusive = small, poorly fitted or top-dose-only effect, or another doubt; inactive = no such curve, though single readings can be large; an effect the other way counts as inactive or inconclusive. Potency is the fitted concentration of half-maximal effect.

Results for Cc1nc2ccccc2c(=O)n1/N=C/c1c(O)ccc2ccccc12 ?
GLP1R cytotox: 29%; RORg inh: 13µM*; GLP-1R inv ag: inconclusive; VP16 counter: inconclusive; GLP1R ag: 7%

Results for Cc1noc(C)c1C(=O)N1CCC[C@@]2(CCN(c3ncccn3)C2)C1 ?
RORg inh: -2%; VP16 counter: 12%

What do the screens show for `CCOc1ccccc1CNC(=O)CSc1n[nH]c(-c2ccccc2Cl)n1`?
GLP1R cytotox: 4%; GLP-1R inv ag: -18%

Results for CC(=O)c1cccc(NS(=O)(=O)c2ccc(N/C=C/C(=O)c3ccc(F)cc3)cc2)c1 ?
GLP1R cytotox: -4%; RORg inh: inconclusive; GLP-1R inv ag: inconclusive; VP16 counter: 4.5µM*; GLP1R ag: 9%

Results for C/C(Cn1nnc([N+](=O)[O-])n1)=N\NC(=O)c1ccccc1O ?
GLP1R cytotox: -19%; RORg inh: 5.6µM*; GLP-1R inv ag: 8%; VP16 counter: inconclusive; GLP1R ag: -4%

What do the screens show for `COc1cccc(Cn2c(=O)c(-c3cccs3)nc3cnc(N(C)C)nc32)c1`?
RORg inh: inconclusive; VP16 counter: 1%

Results for Cc1ccc(-c2noc(CCC(=O)NCCCN3CCN(c4ccc(F)cc4)CC3)n2)cc1 ?
GLP1R cytotox: -5%; RORg inh: -7%; GLP-1R inv ag: -22%; VP16 counter: inconclusive; GLP1R ag: -4%

Results for Cc1cc(NC(=O)Nc2ccc(Cl)c(Cl)c2)no1 ?
GLP1R cytotox: -13%; GLP-1R inv ag: inconclusive; GLP1R ag: -7%

Results for O=C(COC(=O)c1ccccn1)Nc1nc(-c2ccccc2)cs1 ?
GLP1R cytotox: 0%; RORg inh: inconclusive; GLP-1R inv ag: 21%; VP16 counter: 17%; GLP1R ag: 5%

Results for O=C(Oc1ccc(Br)cc1C(=S)N1CCCC1)c1ccccc1F ?
GLP1R cytotox: -23%; RORg inh: -1%; GLP-1R inv ag: -25%; VP16 counter: -4%; GLP1R ag: -21%

Results for COC(=O)N=Nc1c(O)[nH]c2ccc(Br)cc12 ?
GLP1R cytotox: -10%; RORg inh: 3%; GLP-1R inv ag: 47%; VP16 counter: -5%; GLP1R ag: 5%

What do the screens show for `CCCn1c(SCC(=O)Nc2ccccc2-c2ccccc2)nnc1-c1ccoc1C`?
GLP1R cytotox: -18%; RORg inh: 39%; GLP-1R inv ag: 11µM*; VP16 counter: -1%; GLP1R ag: 1%

How did Oc1[nH]c2ccccc2c1N=NC(=S)N1CCOCC1 do in these assays?
GLP1R cytotox: inconclusive; RORg inh: 0.1µM*; GLP-1R inv ag: inconclusive; VP16 counter: 2.8µM*; GLP1R ag: 2%

How did CCN(c1ccccc1)S(=O)(=O)c1ccc(NN)nc1 do in these assays?
GLP1R cytotox: -15%; GLP-1R inv ag: -5%; GLP1R ag: -3%

Results for O=C1CS/C(=N/N=C/c2cccs2)N1 ?
GLP1R cytotox: 5%; RORg inh: 0.56µM*; GLP-1R inv ag: 4%; VP16 counter: inconclusive; GLP1R ag: 3%

How did COC(=O)CSc1nc(N)c2c3c(sc2n1)C(c1ccccc1)SC(c1ccccc1)C3 (configuration not stated) do in these assays?
GLP1R cytotox: inconclusive; RORg inh: 10µM*; GLP-1R inv ag: inconclusive; VP16 counter: 11µM*; GLP1R ag: 1%

What do the screens show for `CC(C)CC(=O)NC(=S)N1CCN(c2ccc([N+](=O)[O-])cc2Cl)CC1`?
GLP1R cytotox: inconclusive; RORg inh: 3.5µM*; GLP-1R inv ag: inconclusive; VP16 counter: inconclusive; GLP1R ag: 5%

Results for COc1ccc(S(=O)(=O)NNC(=O)c2cc3cc4ccccc4nc3s2)cc1 ?
GLP1R cytotox: 5%; RORg inh: inconclusive; GLP-1R inv ag: 2%; VP16 counter: 22µM*; GLP1R ag: 4%

Results for Cc1cccc(N2CCN(C(=O)CCC(=O)N3CC(C)Oc4ccccc43)CC2)c1C (configuration not stated) ?
GLP1R cytotox: 3%; RORg inh: inconclusive; GLP-1R inv ag: inconclusive; VP16 counter: -1%; GLP1R ag: -1%

What do the screens show for `CC(=O)N1CCN(c2ccc(NC(=O)c3cccc(C)c3)cc2)CC1`?
GLP1R cytotox: 1%; RORg inh: 21%[1.91 µM]; GLP-1R inv ag: 17%; VP16 counter: -8%; GLP1R ag: 4%

Results for CC(C)Cc1nn2cc(-c3cccc(Br)c3)nc2s1 ?
GLP1R cytotox: 2%; GLP-1R inv ag: inconclusive

What do the screens show for `COc1ccc(C(=O)Nc2ccccc2C(=O)N2CCOCC2)cc1Br`?
GLP1R cytotox: -7%; RORg inh: 0%; GLP-1R inv ag: -20%; VP16 counter: -6%; GLP1R ag: 11%

How did Cc1cccc(NC(=S)NCc2ccc(F)cc2)c1 do in these assays?
GLP1R cytotox: inconclusive; RORg inh: inconclusive; GLP-1R inv ag: inconclusive; VP16 counter: 13µM*; GLP1R ag: 4%

How did Cc1ccc(NC(=S)N/N=C/c2c(C)nn(-c3ccccc3)c2N2CCCC2)cc1 do in these assays?
GLP1R cytotox: -20%; RORg inh: inconclusive; GLP-1R inv ag: inconclusive; VP16 counter: 0.1µM*; GLP1R ag: 11%

What do the screens show for `CCOCCn1ccc2c(OCC(=O)Nc3cccc([N+](=O)[O-])c3)cccc2c1=O`?
GLP1R cytotox: -4%; GLP-1R inv ag: 8%

Results for S=C(NCCN1CCOCC1)N/N=C/c1ccccc1 ?
GLP1R cytotox: -20%; RORg inh: 13µM*; GLP-1R inv ag: 4%; VP16 counter: inconclusive; GLP1R ag: -4%

Results for CCN(CC(O)COc1ccc(OCC(O)CN(CC)C2CCCCC2)cc1)C1CCCCC1 (configuration not stated) ?
GLP1R cytotox: -19%; GLP-1R inv ag: 2.2µM*; GLP1R ag: 1%

What do the screens show for `COc1ccc(-c2nc(NC3=NCCCCC3)sc2C)cc1`?
GLP1R cytotox: -5%; RORg inh: 10µM*; GLP-1R inv ag: inconclusive; VP16 counter: 4%; GLP1R ag: 19%

What do the screens show for `COc1cc(C)c(Cl)cc1S(=O)(=O)NCCc1c(C)[nH]c2ccccc12`?
GLP1R cytotox: -15%; GLP-1R inv ag: inconclusive

Results for C=CCOc1ccc(C2NC(=S)NC3=C2CCc2ccccc23)cc1 (configuration not stated) ?
GLP1R cytotox: -27%; RORg inh: 3.5µM*; GLP-1R inv ag: inconclusive; VP16 counter: 13µM*; GLP1R ag: 10%
